# Test system: Perkinsus marinus PRA240
# Experiment: ATP content (proliferation) relative to DMSO control; higher = more parasite growth (less inhibition)
# Details: 20 µM; 4 days
# Experimental: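 Perkinsus marinus PRA240 trophozoites (2-5x10^6 cells/ml, 100 µl, 96-well) were exposed once to MMV Malaria Box compounds at 20 µM (0.1% DMSO) in triplicate. ATP content (ATPlite bioluminescence) was read at day 4 post-exposure and normalised to DMSO + cells control wells (100% activity). Compounds were identified by joining plate and well to the Malaria Box list.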
row,Compound,ATP content
1,O=c1nc(C=Cc2ccc(Cl)cc2)oc2ccccc12,22.2%
2,Cc1cc(NC(=O)c2ccc(-c3ccccc3)cc2)no1,69.1%
3,CCOc1ccc(CN2CCN(CC(O)COc3ccc(OCC(O)CN4CCN(Cc5ccc(OCC)cc5)CC4)cc3)CC2)cc1 (stereo not given),137%
4,CC(=O)Nc1nnc(SCc2c(C)cc(C(C)(C)C)cc2C)s1,84.2%
5,COC(=O)c1ccc(Cl)c2c1C1C=CCC1C(c1cccc3ccccc13)N2 (stereo not given),106%
6,CCCc1c(C)nc2ccccc2c1O,28.8%
7,O=C(NC1CCN(Cc2ccccc2)CC1)c1cc2nc(-c3ccc(Cl)s3)cc(C(F)(F)F)n2n1,118%
8,COc1ccc(-c2nonc2NC(=O)c2cccc(C)c2)cc1OC,82.6%
9,CCOc1c(Cl)cc(CNCC(O)c2ccccc2)cc1OC (stereo not given),105%
10,CC(=O)NCCc1nc2ccccc2n1Cc1ccc(C(C)C)cc1,120%
11,CCCCc1c(C)nc2c(OC)cccc2c1O,37.3%
12,CCOc1cccc(C(=O)Nc2ccc(-c3nc4ccccc4[nH]3)cc2)c1,143%
13,O=C(Nc1ccc(Cl)c(Cl)c1)Nc1ccc(Cl)c(Cl)c1,91.6%
14,COc1cc(C(=O)Nc2nc3c(cc4c5c(cccc53)CC4)s2)cc(OC)c1OC,89.8%
15,COc1cc(OC)cc(N2C(=O)N(Cc3ccc(C(C)(C)C)cc3)c3ccccc3S2(=O)=O)c1,130%
16,O=C(Cc1ccccc1)NC(c1ccc(Cl)cc1)c1c(O)ccc2ccccc12 (stereo not given),36%
17,Cc1ccc2cc3c(N)c4c(C)ccc(C)c4nc3nc2c1,142%
18,OC(CNC1CCCC1)Cn1c2ccccc2c2ccccc21 (stereo not given),148%
19,CCN1CCN(c2cc(C)c3cc(NC(=O)c4ccc(OC)c(OC)c4)ccc3n2)CC1,91.6%
20,COc1cc(-c2nc(-c3ccc(Sc4ccccc4)cc3)c(-c3ccccc3)[nH]2)cc(OC)c1O,78.3%

row,Compound,ATP content
1,CCN(CC)S(=O)(=O)c1ccc(-c2csc(Nc3ccc(C)c(C)c3)n2)cc1,142%
2,O=C(NCc1ccco1)C1CCN(S(=O)(=O)c2ccc(Cl)cc2)CC1,89.8%
3,Oc1ccc2ccccc2c1CNc1nc2ccccc2[nH]1,65.9%
4,Cc1sc2ncnc(Sc3nc4ccccc4[nH]3)c2c1C,131%
5,CCCCOC(=O)c1ccc(Nc2cc(C)nc3ccc(OC)cc23)cc1,93.9%
6,COc1ccc(Nc2nc(NCc3ccccc3)c3ccccc3n2)cc1,103%
7,CCN(CC)CCn1c(=N)n(CC(O)c2ccc(Cl)c(Cl)c2)c2ccccc21 (stereo not given),110%
8,Cc1cccc(-n2ncc3c(=O)[nH]c(-n4nc(C)cc4NC(=O)c4cc5ccccc5o4)nc32)c1,19%
9,Oc1ccc(Cl)cc1CNc1nc2ccccc2[nH]1,49.7%
10,Cc1ccc(NC(=O)Nc2cccc(Cl)c2)cc1F,85%
11,Cc1ccccc1OCCSc1nc2ccc(NC(=O)c3ccccc3)cc2s1,50.6%
12,CCCCOc1ccc(C(=O)Nc2cc(C)on2)cc1,61.2%
13,COc1ccc(CCn2c(=N)c(C(=O)NCc3cccnc3)cc3c(=O)n4cccc(C)c4nc32)cc1,140%
14,CCN(CC)c1cc(C)c2cc(NC(=O)c3cccc(OC)c3)ccc2n1,74%
15,CCOc1ccc2nc(C)cc(Nc3ccc(N(C)C)cc3)c2c1,86.6%
16,CCN(Cc1ccccc1)C1CCN(Cc2cc(Br)ccc2O)CC1,171%
17,COc1cc(C(=O)Nc2ccc(-c3nc4ccccc4[nH]3)cc2)cc(OC)c1OC,124%
18,COc1ccccc1C(=O)ON=C(N)Cc1cccc2ccccc12,148%
19,COc1ccc(N2CCN(C(CNC(=O)CC(C)(C)C)c3ccc4c(c3)OCO4)CC2)cc1 (stereo not given),211%
20,O=C(Nc1nc(-c2ccccn2)cs1)c1ccccc1Br,8.72%

# Source: the supplement of paper PMC4206467
